# Reference: PubChem BioAssay (NCATS)
# A number with no mark means an inactive call. Results filed as inconclusive are left out. Active and inactive are the calls of the source. Unless noted, calls follow the shape of the dose curve; as a rule, active = well fitted curve in either direction with a large enough effect (not every such curve was filed as active); inconclusive = small, poorly fitted or top-dose-only effect, or another doubt; inactive = flat fitted curve, though single readings scatter.
# Experiments:
# [1] = molecular target: Lysosomal acid glucosylceramidase (Homo sapiens) (UniProt P04062); assay: Glucocerebrosidase-p2 (AID 348; in the data active = potency below about 10 µM; also: potency is read from the fitted curve at half-maximal effect); settings: purified GBA, blue fluorogenic substrate, 40 min
# In short: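 Normal human glucocerebrosidase (0.2 nM) with blue fluorogenic substrate (80 uM final) in citrate/phosphate pH 5.9 with 10mM sodium taurocholate, 0.01% tween-20; 40 min RT, NaOH/glycine stop; fluorescence Ex 365/Em 440; AC50 from a titration from 0.6 nM upwards.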
# [2] = molecular target: Cytochrome P450 1A2 (Homo sapiens) (UniProt P05177); assay: p450-cyp1a2 (AID 410; calls by dose curve; also: potency is read from the fitted curve at half-maximal effect;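 as to activity change, negative = inhibition: -100% = full effect of reference inhibitor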); settings: recombinant CYP1A2, luciferin-ME demethylation, luminescence; series mostly up to 57 µM
# In short: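 Luminescent demethylation readout: Luciferin-ME (100uM, equal to Km) turned over by 20nM CYP1A2 for 60 min at room temperature after NADPH regeneration addition, following 10 min compound preincubation. Normalization used 57 uM furafylline as full inhibition.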
# [3] = NFAT Signaling Pathway (AID 444); settings: Jurkat NFAT-bla M1, carbachol, beta-lactamase ratio, 5 h; at 7.69 µM (top of the series) unless noted;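 also: carbachol stimulus at about its EC50 of 1 µM final; % is scaled to controls: 0 for no effect and ±100 for the full control effect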
# In short: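 Jurkat cells with NFAT-driven β-lactamase reporter and co-expressed M1 receptor, stimulated with carbachol (final 1 uM, ~EC50), compound titration, 5 h at 37 °C. CCF4 loaded 1 h at RT; 460/530 nm ratio gave %activity and AC50.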
# [4] = Stat Signaling Pathway (AID 446); settings: ME-180 SIE beta-lactamase reporter, IL-6 stimulated, 5 h; at 7.69 µM (top of the series) unless noted;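 also: ME-180 cervical cancer cells given 40 pM IL-6 alongside compound; SIE-controlled beta-lactamase reporter measured as 460/530 nm FRET emission ratio; % is scaled to controls: 0 for no effect and ±100 for the full control effect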
# In short: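 FRET read-out (405 nm excitation, 460/530 nm emission) of a beta-lactamase reporter under a STAT-inducible element in ME-180 cervical carcinoma cells. Cells with compound receive 40 pM IL-6 for 5 h. Values are normalised to AC90 stimulation and AC90 JAK-inhibitor controls.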
# [5] = molecular target: Glucocorticoid receptor (Homo sapiens) (UniProt P04150); assay: GR-GFP Redistribution (AID 450;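 active = compounds whose dose series gives a full or clear partial fitted curve of increased nuclear translocation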; also: potency is read from the fitted curve at half-maximal effect); settings: U2OS GR-GFP nuclear translocation, laser cytometry, 2 h
# [6] = molecular target: Glucocorticoid receptor (Homo sapiens) (UniProt P04150); assay: GR-EFC Redistribution (AID 451; calls by dose curve; also: potency is read from the fitted curve at half-maximal effect); settings: CHO-K1 GR-EFC translocation, beta-gal luminescence, 2 h
# In short: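 CHO-K1 cells expressing nuclear EA and GR-ED fragments of b-gal; compounds titrated up to 46 uM final, 2 h at 37 C. GR nuclear translocation read as complemented b-gal luminescence after 1 h RT detection.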
# [7] = molecular target: Mitogen-activated protein kinase 10 (Mus musculus) (UniProt Q61831); assay: JNK3 AlphaScreen Assay (AID 530); settings: JNK3 lysate, c-Jun phosphorylation; series mostly up to 57.1 µM;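 also: kinase came from lysate of stimulated human HepG2 cells; signal reports phosphorylation of biotinylated GST-cJun 1-79 at Ser73 with 10 µM ATP; % is scaled to controls: 0 for no effect and ±100 for the full control effect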
# In short: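 Activity was read by AlphaScreen after JNK3-containing HepG2 lysate (cytokine pre-activated) phosphorylated biotinylated GST-cJun with 10 uM ATP at room temperature. Phospho-Ser73 cJun antibody with Protein-A acceptor beads provided detection.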
# [8] = molecular target: 3',5'-cyclic-AMP phosphodiesterase 4B (Homo sapiens) (UniProt Q07343); assay: qHTS Assay for Inhibitors of PDE-IV (AID 607; active = well fitted activation curve with a large enough effect in the main read-out, with a control signal flat, not every such curve was filed as active; also: % of control where 0% means no effect); settings: HEK293 ACTOne CNG channel cells, membrane potential fluorescence; series mostly up to 22.9 µM
# In short: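 Cell-based read-out of cAMP via a modified cyclic nucleotide-gated channel and membrane potential dye (535/590 nm) in HEK293 cells expressing PDE4 endogenously. Compounds tested up to 22.9 uM final; 100 uM RO 20-1724 reference.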
# [9] = molecular target: Cytochrome P450 2C9 (Homo sapiens) (UniProt P11712); assay: qHTS Assay for Inhibitors and Substrates of Cytochrome P450 2C9 (AID 883; active = well fitted curve in the direction sought with a large enough effect; an effect the other way counts as inactive or inconclusive; also: % is scaled to controls: 0 for no effect and ±100 for the full control effect; nearly all actives have a fitted effect of over 60% in size); settings: recombinant CYP2C9, luciferin-H luminescence, 60 min; series mostly up to 57.1 µM
# In short: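 Signal: luciferase luminescence reporting luciferin produced by CYP2C9. Conditions: 10nM enzyme, Luciferin-H 100uM at KM, 25mM KPO4, 37C, 60 min NADPH-driven reaction. Reference: 57uM sulphaphenazole as 100% inhibition.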
# [10] = molecular target: Cytochrome P450 2C19 (Homo sapiens) (UniProt P33261); assay: qHTS Assay for Inhibitors and Substrates of Cytochrome P450 2C19 (AID 899; active = well fitted curve in the direction sought with a large enough effect; an effect the other way counts as inactive or inconclusive; also: nearly all actives have a fitted effect of over 60% in size; also: potency is read from the fitted curve at half-maximal effect); settings: recombinant CYP2C19, luciferin-H EGE luminescence; series mostly up to 57.1 µM
# In short: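 Signal comes from luciferase acting on luciferin released by CYP2C19-mediated hydroxylation of Luciferin-H EGE, 10uM (KM). Assay mix: 5nM enzyme, 50mM KPO4; 60 min at 37C with NADPH regeneration. Data normalized against 57uM ketoconazole.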
# [11] = qHTS Assay for Identification of Small Molecule Agonists for Hypoxia Response Element Signaling Pathway (AID 914; active = well fitted activation curve with a large enough effect in the signal ratio, with a control signal flat, not every such curve was filed as active; the % refers to the signal ratio; also: potency is read from the fitted curve at half-maximal effect; as to activation: % of control where 0% means no effect); settings: ME-180 HRE-bla reporter, beta-lactamase ratio, CoCl2, 17 h; activation: stronger effect = higher value
# In short: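 HRE-bla ME-180 assay for agonist-like enhancement of an EC50 CoCl2 stimulus: 17 h at 37 degrees Celsius, CCF4 for 2.5 h, ratiometric 460/530 nm signal converted to %Activity and fitted to AC50.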
# [12] = Primary qHTS for small molecule stabilizers of the endoplasmic reticulum resident proteome: Secreted ER Calcium Modulated Protein (SERCaMP) assay (AID 1508630; active = well fitted curve in the direction sought with a large enough effect; an effect the other way counts as inactive or inconclusive; also: % is scaled to controls: 0 for no effect and ±100 for the full control effect); settings: SH-SY5Y GLuc-SERCaMP (Gaussia luciferase released on ER calcium loss) secretion, thapsigargin, luminescence; series mostly up to 38.4 µM
# In short: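 The SH-SY5Y reporter protocol was run at 3 concentrations up to 38.3 uM (primary) or 11 concentrations (follow-up): 16 h compound, 100 nM thapsigargin for 4 h, then extracellular luciferase luminescence.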
# [13] = molecular target: Cytochrome P450 3A4 (Homo sapiens) (UniProt P08684); assay: qHTS Assay for Activators of Cytochrome P450 3A4 (AID 885; active = well fitted curve in the direction sought with a large enough effect; an effect the other way counts as inactive or inconclusive; also: nearly all actives have a fitted effect of over 65% in size); settings: recombinant CYP3A4, Luciferin-PPXE luminescence, 60 min; series mostly up to 57.1 µM
# In short: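 Luminescent readout of luciferin formed from 25 uM Luciferin-PPXE (KM level) by 20 nM CYP3A4 in 200 mM KPO4, with 60 min NADPH-driven reaction at room temperature after 10 min compound exposure. Ketoconazole (57 uM) defined 100% inhibition.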
# [14] = AP1 Signaling Pathway (AID 357); settings: ME-180 (cervical carcinoma) AP-1-bla reporter, EGF-induced, beta-lactamase ratio, 5 h; at 7.69 µM (top of the series) unless noted
# In short: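 First, ME-180 AP-1-bla cells were cultured overnight at 37 °C in low-serum Opti-MEM. Next, titrated compounds with EC50 EGF were incubated 5 hours. Finally, CCF4 was added for 2.5 hours and the 460/530 nm ratio recorded.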
# [15] = molecular target: Cytochrome P450 3A4 (Homo sapiens) (UniProt P08684); assay: qHTS Assay for Inhibitors and Substrates of Cytochrome P450 3A4 (AID 884; active = well fitted curve in the direction sought with a large enough effect; an effect the other way counts as inactive or inconclusive; also: % is scaled to controls: 0 for no effect and ±100 for the full control effect; nearly all actives have a fitted effect of over 50% in size); settings: recombinant CYP3A4, Luciferin-PPXE luminescence; series mostly up to 57.1 µM
# In short: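 Luminescent readout of luciferin produced by CYP3A4 (20 nM) dealkylation of Luciferin-PPXE, 25 uM (its KM). NADPH-driven reaction ran 60 min at RT after 10 min compound preincubation; data scaled to 57 uM ketoconazole as 100% inhibition.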
# Sequence of Cytochrome P450 3A4 (Homo sapiens) (P08684 whole entry, looked up): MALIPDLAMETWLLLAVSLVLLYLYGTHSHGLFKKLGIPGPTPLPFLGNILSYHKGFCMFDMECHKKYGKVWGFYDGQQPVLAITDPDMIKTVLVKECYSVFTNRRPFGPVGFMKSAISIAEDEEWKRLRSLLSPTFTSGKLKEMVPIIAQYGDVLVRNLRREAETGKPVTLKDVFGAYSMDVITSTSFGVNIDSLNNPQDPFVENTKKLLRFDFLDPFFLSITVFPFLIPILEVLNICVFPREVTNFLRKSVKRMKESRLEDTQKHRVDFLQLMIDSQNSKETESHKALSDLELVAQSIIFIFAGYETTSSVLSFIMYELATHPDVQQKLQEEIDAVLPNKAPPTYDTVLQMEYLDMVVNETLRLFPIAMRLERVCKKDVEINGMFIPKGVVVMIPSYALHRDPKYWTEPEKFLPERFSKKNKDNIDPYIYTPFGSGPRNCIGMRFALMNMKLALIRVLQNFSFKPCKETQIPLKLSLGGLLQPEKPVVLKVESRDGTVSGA
# Sequence of Lysosomal acid glucosylceramidase (Homo sapiens) (P04062 whole entry, looked up): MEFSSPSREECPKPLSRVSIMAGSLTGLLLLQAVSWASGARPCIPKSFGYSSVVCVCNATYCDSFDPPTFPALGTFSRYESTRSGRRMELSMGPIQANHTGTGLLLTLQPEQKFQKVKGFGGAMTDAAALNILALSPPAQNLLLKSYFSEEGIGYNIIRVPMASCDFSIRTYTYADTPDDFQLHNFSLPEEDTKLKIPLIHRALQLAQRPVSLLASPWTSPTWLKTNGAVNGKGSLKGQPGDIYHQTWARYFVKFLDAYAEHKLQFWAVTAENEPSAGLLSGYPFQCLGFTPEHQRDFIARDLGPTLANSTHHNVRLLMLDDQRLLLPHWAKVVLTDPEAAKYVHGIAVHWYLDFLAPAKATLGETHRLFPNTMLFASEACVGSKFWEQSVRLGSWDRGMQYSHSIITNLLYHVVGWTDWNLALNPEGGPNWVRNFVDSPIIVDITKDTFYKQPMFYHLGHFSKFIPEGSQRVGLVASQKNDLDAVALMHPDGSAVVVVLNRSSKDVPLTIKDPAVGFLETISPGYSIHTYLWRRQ
# Sequence of 3',5'-cyclic-AMP phosphodiesterase 4B (Homo sapiens) (Q07343 whole entry, looked up): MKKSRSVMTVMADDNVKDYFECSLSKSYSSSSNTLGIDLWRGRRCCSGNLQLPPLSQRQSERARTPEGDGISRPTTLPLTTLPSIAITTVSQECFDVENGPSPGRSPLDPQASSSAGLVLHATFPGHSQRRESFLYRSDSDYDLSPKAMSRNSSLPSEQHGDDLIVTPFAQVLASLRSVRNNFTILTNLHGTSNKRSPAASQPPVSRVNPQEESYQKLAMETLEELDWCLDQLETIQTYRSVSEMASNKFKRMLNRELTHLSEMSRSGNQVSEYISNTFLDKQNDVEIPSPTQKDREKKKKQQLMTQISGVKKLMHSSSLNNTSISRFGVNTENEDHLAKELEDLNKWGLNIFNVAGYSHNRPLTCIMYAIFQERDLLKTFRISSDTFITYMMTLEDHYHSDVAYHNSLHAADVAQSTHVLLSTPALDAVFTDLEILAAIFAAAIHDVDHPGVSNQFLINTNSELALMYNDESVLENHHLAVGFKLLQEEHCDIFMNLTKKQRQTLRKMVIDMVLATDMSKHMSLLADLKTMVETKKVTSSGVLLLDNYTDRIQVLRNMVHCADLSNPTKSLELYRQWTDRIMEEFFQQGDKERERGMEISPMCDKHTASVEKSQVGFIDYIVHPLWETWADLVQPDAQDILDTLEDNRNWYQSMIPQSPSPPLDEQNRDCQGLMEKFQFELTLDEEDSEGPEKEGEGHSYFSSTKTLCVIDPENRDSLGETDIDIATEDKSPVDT
# Sequence of Cytochrome P450 1A2 (Homo sapiens) (P05177 whole entry, looked up): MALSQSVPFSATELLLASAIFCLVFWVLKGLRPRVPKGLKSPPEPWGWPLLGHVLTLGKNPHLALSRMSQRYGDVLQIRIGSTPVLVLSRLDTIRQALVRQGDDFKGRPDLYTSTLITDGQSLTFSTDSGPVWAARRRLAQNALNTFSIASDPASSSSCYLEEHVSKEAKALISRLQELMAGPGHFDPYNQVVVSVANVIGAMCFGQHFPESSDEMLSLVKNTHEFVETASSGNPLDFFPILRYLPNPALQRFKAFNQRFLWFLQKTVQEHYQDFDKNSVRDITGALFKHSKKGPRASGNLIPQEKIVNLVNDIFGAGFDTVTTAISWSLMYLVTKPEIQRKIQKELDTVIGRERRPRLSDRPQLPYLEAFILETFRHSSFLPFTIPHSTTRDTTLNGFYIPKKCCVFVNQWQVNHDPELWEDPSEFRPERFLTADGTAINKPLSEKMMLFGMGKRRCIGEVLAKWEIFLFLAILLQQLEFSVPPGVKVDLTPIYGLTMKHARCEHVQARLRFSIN
# Sequence of Glucocorticoid receptor (Homo sapiens) (P04150 whole entry, looked up, the tested form may be a part): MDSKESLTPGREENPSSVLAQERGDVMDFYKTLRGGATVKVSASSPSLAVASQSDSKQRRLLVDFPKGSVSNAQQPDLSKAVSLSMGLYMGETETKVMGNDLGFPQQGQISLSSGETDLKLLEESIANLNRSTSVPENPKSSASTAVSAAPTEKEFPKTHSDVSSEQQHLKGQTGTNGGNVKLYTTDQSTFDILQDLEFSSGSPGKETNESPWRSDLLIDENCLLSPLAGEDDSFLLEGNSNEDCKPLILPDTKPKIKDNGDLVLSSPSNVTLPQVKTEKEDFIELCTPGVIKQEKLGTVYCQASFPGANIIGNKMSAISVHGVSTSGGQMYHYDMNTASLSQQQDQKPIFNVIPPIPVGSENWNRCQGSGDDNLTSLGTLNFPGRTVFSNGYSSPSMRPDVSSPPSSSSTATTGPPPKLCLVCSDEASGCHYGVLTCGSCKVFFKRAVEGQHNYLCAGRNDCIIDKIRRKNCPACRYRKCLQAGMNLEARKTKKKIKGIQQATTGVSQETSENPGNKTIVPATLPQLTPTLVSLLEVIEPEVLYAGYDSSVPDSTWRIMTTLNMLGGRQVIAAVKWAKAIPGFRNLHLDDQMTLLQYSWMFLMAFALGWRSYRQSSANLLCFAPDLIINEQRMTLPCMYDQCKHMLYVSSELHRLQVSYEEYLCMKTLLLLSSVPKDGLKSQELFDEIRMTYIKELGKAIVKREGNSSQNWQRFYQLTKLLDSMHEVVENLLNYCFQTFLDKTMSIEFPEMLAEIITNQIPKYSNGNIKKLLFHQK
# Sequence of Cytochrome P450 2C9 (Homo sapiens) (P11712 whole entry, looked up): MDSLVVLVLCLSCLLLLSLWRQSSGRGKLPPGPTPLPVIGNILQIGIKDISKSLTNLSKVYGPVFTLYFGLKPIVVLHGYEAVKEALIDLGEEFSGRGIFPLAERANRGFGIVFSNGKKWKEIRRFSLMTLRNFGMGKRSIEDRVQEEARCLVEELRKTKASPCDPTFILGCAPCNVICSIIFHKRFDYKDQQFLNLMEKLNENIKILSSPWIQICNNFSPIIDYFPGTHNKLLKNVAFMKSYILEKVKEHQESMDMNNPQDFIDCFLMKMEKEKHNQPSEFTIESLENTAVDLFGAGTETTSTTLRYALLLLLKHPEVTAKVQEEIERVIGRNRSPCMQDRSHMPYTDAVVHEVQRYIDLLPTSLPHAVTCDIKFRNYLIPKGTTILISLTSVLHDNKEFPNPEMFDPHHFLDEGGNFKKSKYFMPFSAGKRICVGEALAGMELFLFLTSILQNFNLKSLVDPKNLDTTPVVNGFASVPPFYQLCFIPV
# Sequence of Cytochrome P450 2C19 (Homo sapiens) (P33261 whole entry, looked up): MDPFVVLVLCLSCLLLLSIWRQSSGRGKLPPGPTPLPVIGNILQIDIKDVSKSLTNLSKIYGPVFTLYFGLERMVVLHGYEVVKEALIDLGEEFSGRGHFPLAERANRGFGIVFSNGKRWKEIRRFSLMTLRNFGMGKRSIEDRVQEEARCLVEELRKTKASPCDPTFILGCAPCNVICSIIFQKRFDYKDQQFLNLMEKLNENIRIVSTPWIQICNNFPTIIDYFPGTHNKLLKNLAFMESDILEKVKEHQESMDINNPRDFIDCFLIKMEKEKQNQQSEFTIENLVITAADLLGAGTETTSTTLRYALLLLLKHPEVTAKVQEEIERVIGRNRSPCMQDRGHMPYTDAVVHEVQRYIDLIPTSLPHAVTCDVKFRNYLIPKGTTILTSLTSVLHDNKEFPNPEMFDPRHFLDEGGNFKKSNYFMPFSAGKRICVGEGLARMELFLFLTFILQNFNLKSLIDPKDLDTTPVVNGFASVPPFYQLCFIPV
Compound,Potency [1],Potency [2],"activity change, negative = inhibition [3]","activity, negative = inhibition [4]",Potency [5],Potency [6],Potency [7],Potency [8],Potency [9],Potency [10],activation [11],outcome [12],Potency [13],Potency [11],"activity change, negative = inhibition [14]",Potency [15]
COc1ncc2nc(C)c(=O)n(CCC#N)c2n1,> 11.4 µM,15.8 µM (active),-6.19%,-5.09%,> 9.22 µM,> 46 µM,inactive,inactive,inactive,inactive,7.94%,inactive,–,–,–,–
CCNc1ncc2nc(-c3ccccc3)c(=O)n(Cc3ccc(F)cc3)c2n1,> 11.4 µM,3.16 µM (active),–,82.9% [activator] (active),> 9.22 µM,> 46 µM,–,inactive,inactive,–,–,inactive,inactive,–,–,–
COc1ccc(-n2c(=O)c(-c3ccc(Cl)cc3)nc3cnc(N4CCOCC4)nc32)cc1,> 11.4 µM,15.8 µM (active),23.6%,88.4% [activator] (active),> 9.22 µM,> 46 µM,inactive,inactive,–,–,–,inactive,–,0.631 µM (active),–,–
CCNc1ncc2ncc(=O)n(CCc3ccccc3)c2n1,> 11.4 µM,1 µM (active),9.34%,-25.4%,> 9.22 µM,> 46 µM,inactive,inactive,–,0.631 µM (active),–,inactive,inactive,–,–,–
COc1ccc(-c2nc3cnc(N(C)C)nc3n(CCc3ccccc3)c2=O)cc1,> 11.4 µM,1.26 µM (active),–,121% [activator] (active),–,> 46 µM,–,inactive,–,–,–,inactive,–,0.794 µM (active),–,–
O=C(c1cnccn1)N1CCC2(CC1)CN(Cc1ccccc1)C2,> 11.4 µM,–,–,2.48%,–,> 46 µM,inactive,inactive,–,–,6.71%,inactive,–,–,-15.8%,–
COC(=O)N1CCC2(CCCN(C(=O)Nc3ccc(OC)cc3)C2)CC1,> 11.4 µM,20 µM (active),-6.91%,-13.9%,–,> 46 µM,inactive,–,–,–,–,inactive,inactive,–,–,–
COc1cccc(Nc2ncc3nc(CCc4ccccc4)c(=O)n(C4CC4)c3n2)c1,> 11.4 µM,5.01 µM (active),–,-19.3%,> 9.22 µM,> 46 µM,inactive,–,–,–,–,inactive,inactive,–,–,–
COc1cccc(Nc2ncc3nc(-c4ccc(Cl)cc4)c(=O)n(CCC#N)c3n2)c1,> 11.4 µM,5.01 µM (active),–,-26.2%,> 9.22 µM,> 46 µM,inactive,inactive,–,–,–,inactive,–,–,–,–
O=C(c1cc(C(F)(F)F)cc(C(F)(F)F)c1)N1CCC2(CCCN(c3ccccn3)C2)CC1,> 11.4 µM,–,–,-14.7%,–,> 46 µM,inactive,–,–,–,2.81%,inactive,–,–,10.7%,–
COCCn1c(=O)c(-c2ccc(OC)cc2)nc2cnc(Oc3cccc(Cl)c3)nc21,> 11.4 µM,6.31 µM (active),-0.562%,21.8%,> 9.22 µM,> 46 µM,inactive,inactive,–,–,–,inactive,inactive,–,–,–
N#Cc1ccc(CN2CC3(CCN(C(=O)c4ccncc4)CC3)C2)cc1,> 11.4 µM,–,–,6.61%,–,–,inactive,inactive,–,–,–,inactive,inactive,–,9.93%,–
O=S(=O)(c1ccccc1)N1CCC2(CCN(c3ncccn3)CC2)CC1,> 11.4 µM,inactive,-15.7%,-15.6%,–,> 46 µM,inactive,inactive,–,–,–,inactive,inactive,–,–,–
Cn1c(=O)cnc2cnc(Nc3ccccc3)nc21,> 11.4 µM,2 µM (active),-6.55%,-16.6%,> 9.22 µM,> 46 µM,–,–,–,–,–,inactive,inactive,–,–,–
N#Cc1cccc(NC(=O)N2CCCC3(CCN(C(=O)c4ccncc4)CC3)C2)c1,> 11.4 µM,–,–,1.51%,–,> 46 µM,inactive,inactive,–,–,-1.72%,inactive,–,–,-9.49%,–
O=C(c1ccco1)N1CCC2(CC1)CCN(c1ccccn1)CC2,> 11.4 µM,–,–,-0.852%,–,> 46 µM,inactive,–,–,–,–,inactive,–,–,-7.81%,inactive
O=C(Oc1ccccc1)N1CCC2(CC1)CCN(c1cccc(-c3ccccc3)c1)CC2,> 11.4 µM,12.6 µM (active),–,-5.12%,–,> 46 µM,inactive,inactive,–,–,–,inactive,–,–,–,inactive
